Screen size: about 56,000 compounds; about 320 (0.57%) were called active.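 Rule for the calls: active = activation above a cutoff set at the mean activation of all tested compounds plus 3 SD (cut at about 54% in these data); inactive = the rest, inconclusive results apart.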 Many of the other results were omitted from the sample, so actives are more common in it than they were.
Target: Sphingosine 1-phosphate receptor 1 (Homo sapiens) (UniProt P21453)
Experiment: S1P1 agonists and agonism potentiators, primary screen, cell-based, primary and confirmation screens, CRE-bla reporter (AID 449);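 note: forskolin at 4 µM as EC80 and the EC20 agonist is SEW2871; 100% = SEW2871 at its EC100 plus forskolin at EC80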
Details: S1P1 CRE-bla cells, forskolin, beta-lactamase FRET, potentiator mode, at 9.5 µM, stronger effect = higher value, 100% = saturating reference agonist, 0% = basal, S1P1 agonist co-added at EC20, 2 nM
[1] = measured here: confirmation screen, triplicate average

Sequence of Sphingosine 1-phosphate receptor 1 (Homo sapiens) (P21453 whole entry, looked up): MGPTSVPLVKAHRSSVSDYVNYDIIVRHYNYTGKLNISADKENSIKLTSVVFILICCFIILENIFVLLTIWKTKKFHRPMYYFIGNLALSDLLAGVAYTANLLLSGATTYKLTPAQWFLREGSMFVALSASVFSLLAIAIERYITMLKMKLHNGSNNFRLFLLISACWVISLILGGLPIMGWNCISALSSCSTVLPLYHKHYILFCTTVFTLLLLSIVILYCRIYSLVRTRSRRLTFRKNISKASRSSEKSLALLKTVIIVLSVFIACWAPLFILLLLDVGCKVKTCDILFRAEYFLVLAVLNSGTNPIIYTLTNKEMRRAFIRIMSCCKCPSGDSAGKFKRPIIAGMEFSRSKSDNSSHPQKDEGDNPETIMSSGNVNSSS

SMILES	activation	activation [1] [%]
COc1ccc(-c2ccc(-c3noc(-c4ccncc4)n3)c(OC)n2)cc1	-6.8% (inactive)	
CC12CCC(C(=O)N(CCC#N)CCC#N)(CC1=O)C2(C)C (stereo not given)	-0.9% (inactive)	
O=C1CC(c2cccc(Br)c2)C2=C(CCCC2=O)N1 (stereo not given)	-6.5% (inactive)	
CCN(CC)P(=O)(C(NC(=O)OC)C(F)(F)C(F)(F)C(F)(F)C(F)F)N(CC)CC (stereo not given)	2.6% (inactive)	
CCOC(=O)C1C(=O)NC(N2CCN(c3ccccc3)CC2)=NC1c1ccco1 (stereo not given)	-4.8% (inactive)	
COc1ccc(CSc2nc(N3CCOCC3)c3c(c2C#N)CC(C)(C)OC3)cc1	-11.9% (inactive)	
CC(C)CCNC(=O)CCNS(=O)(=O)c1ccc(Cl)cc1	12.2% (inactive)	
COC(=O)c1sc(NC(=O)c2ccc(OC)cc2OC)nc1C	108% (active)	94.2
O=C(NCc1ccc(Cl)c(Cl)c1)c1cccnc1	10.2% (inactive)	
CN(C)/C=C1/C(=O)Nc2ccccc21	-14.3% (inactive)	
CCc1ccccc1N(CC(=O)NCCSCc1ccco1)S(C)(=O)=O	-204% (inactive)	
Cc1noc(/C=C/N(C)C)c1S(=O)(=O)N1CCCC(C(=O)NCc2ccco2)C1 (stereo not given)	-32.7% (inactive)	
CCCc1nc(SCC(=O)Nc2ccccc2OC)c2c(=O)n(C)c(=O)n(C)c2n1	-6% (inactive)	
COc1ccc(N2C(=O)C3CCCN3C2c2cccc(OC)c2)cc1 (stereo not given)	5.4% (inactive)	
CC1(C)CC(=O)C2=C(C1)NCN(CCCN1CCOCC1)C2	-12.5% (inactive)	
CC1(C)CC(=O)C(C=NCCC2=CCCCC2)=C(O)C1	-14.2% (inactive)	
COCCOC(=O)C1=C(C)N=c2s/c(=C\c3cccs3)c(=O)n2C1c1cccs1 (stereo not given)	2.2% (inactive)	
COc1cccc(N(CC(=O)Nc2cccc(F)c2)S(C)(=O)=O)c1	13.1% (inactive)	
C=CCOc1nc2c(c(=O)n(C)c(=O)n2C)n1Cc1ccc(Cl)cc1Cl	2.7% (inactive)	
CCOC(=O)C1C(=O)C=C(c2ccc(OC)cc2)CC1c1ccco1 (stereo not given)	91.1% (active)	86.3
COc1ccccc1N1CCN(Cc2nnnn2CCc2ccccc2)CC1	-1.7% (inactive)	
CCOc1ncccc1C(=O)OCc1cn2cc(Cl)ccc2n1	-55.2% (inactive)	
COc1ccc(OC)c2[nH]c(=O)c(CCNC(=O)C(C)(C)C)cc12	-8.4% (inactive)	
